From PubChem BioAssay AID1986 (Sanford-Burnham Center for Chemical Genomics, 2009) come the findings set out here.

This experiment is described as follows: cell-free HIV fusion peptide-binding blockers – biochemical, uHTS, fluorescence dequenching, primary screen (AID 1986). Conditions: 30 min, stronger effect = higher value.
The mark [1] stands for this setting: measured here: repeat confirmation average inhibition, at 18.6 µM.

The campaign covered roughly 290,000 compounds. About 890 (0.31%) were called active. Cut-off read from the data, not from the text of the source: active = inhibition mostly above about 52% (no sharp cut-off); inactive = mostly below about 76%. For the sample, actives were picked, then their nearest neighbours and some compounds at random.

As for `COc1ccccc1-c1ccc(/C=C2/C=C(CC(C)C)OC2=O)o1`, the inhibition (usually the change of the read-out against control, counted positive when it falls) (at 20 µM) was 40.1% (inactive).

For `Cn1cnnc1SCC(=O)N1CCc2ccccc21`, the inhibition (at 20 µM) is -0.4% (inactive).

Turning to `c1ccc(Oc2ncnc3sccc23)cc1`, the inhibition (at 20 µM) was -1.5% (inactive).

Consider `O=S(=O)(c1ccc(C2CCCCC2)cc1)N1CCCC1`, for which, where the note is “at 20 µM”, the inhibition is -0.2% (inactive).

Take `COc1ccccc1NC(=S)N=Nc1c(O)[nH]c2ccc(Br)cc12`: the inhibition (at 20 µM) is -1.3% (inactive).

On to `Cc1cc2c(cc1S(=O)(=O)N(C)Cc1ccccc1)OCC(=O)N2`, for which the inhibition (at 20 µM) was -2% (inactive).

For the compound `COC(=O)Cn1c(C)c(/C=C/c2cc[n+](C)cc2)c2ccccc21`, the inhibition (at 20 µM) is 46.3% (inactive).

For `COc1ccc2c(n1)Sc1nc3ccccc3nc1N2`, where the note is “at 20 µM”, the inhibition was 82.7% (active).

Take `COc1ccccc1NS(=O)(=O)c1ccc(NN=C2CCCCC2)c([N+](=O)[O-])c1`: the inhibition (at 20 µM) was -1.4% (inactive).

With `COC(=O)c1cccc(Cn2nnc3ccccc3c2=O)c1`, for the setting “at 20 µM”, the inhibition was 0.9% (inactive).

Turning to `CC(=O)NS(=O)(=O)c1ccc(N=c2ssc3c2-c2ccc(C)cc2NC3(C)C)cc1`, the inhibition (at 20 µM) is 52.5% (active).

Turning to `O=C1C(=Cc2ccco2)C(=O)c2ccccc21`, the inhibition (at 20 µM) is 33.3% (inactive).

For the compound `O=C1CCC(C(=O)Nc2cc(C(F)(F)F)ccc2-n2cncn2)=NN1`, the inhibition (at 20 µM) was -0.2% (inactive).

For `COc1c(O)cc2c(c1O)C(=O)CC(c1ccccc1)O2` (stereo not given), the inhibition (at 20 µM) is -1.5% (inactive).

For `O=c1c2c3c(sc2n(CCN2CCOCC2)c(=O)n1Cc1ccco1)CCCCC3`, where the note is “at 20 µM”, the inhibition was -0.6% (inactive).

For `CCOc1ccc(-c2nn(-c3ccccc3)cc2/C=C2\SC(=S)N(C3CCS(=O)(=O)C3)C2=O)cc1` (stereo not given), the inhibition is, setting by setting: (at 20 µM) 78.9% (active); under setting [1], 85%.

As for `COc1ccc(CNC(=O)Cc2cn(C)c3ccccc23)c(OC)c1`, the inhibition (at 20 µM) is 0% (inactive).

As for `COCCn1c(SCc2cc(C(C)=O)ccc2OC)nc2cc(Cl)ccc2c1=O`, the inhibition (at 20 µM) is -2.4% (inactive).

As for `Cc1cc(-c2ccc(Cl)s2)n[nH]1`, the inhibition (at 20 µM) is 0% (inactive).

Regarding `COCCCNC(=O)c1ccc(CS(=O)(=O)c2cccc(C(F)(F)F)c2)o1`, the inhibition (at 20 µM) was -1.7% (inactive).

For the compound `COc1cc(/C=N/NC(N)=O)ccc1OCC(=O)Nc1ccc(C)c(C)c1`, where the note is “at 20 µM”, the inhibition was 11.1% (inactive).

As to `CCN1CCN(CC(O)COc2ccc(Cl)cc2)CC1` (stereo not given), for the setting “at 20 µM”, the inhibition is -1.2% (inactive).

On to `COc1ccccc1NS(=O)(=O)c1ccc(N/N=C/c2c(C)nn(-c3ccccc3)c2N2CCCC2)c([N+](=O)[O-])c1`, for which the inhibition (at 20 µM) is -5.2% (inactive).

As to `Cc1ccc(CN(C(=O)c2ccccc2[N+](=O)[O-])C2CCS(=O)(=O)C2)o1` (stereo not given), for the setting “at 20 µM”, the inhibition is 0.4% (inactive).

Take `Cc1cccc(C)c1NC(=O)CN(C)C(=O)c1ccccc1C(=O)N(C)Cc1ccccc1`: the inhibition (at 20 µM) was -1.3% (inactive).

For the compound `O=Cc1cn(CCC(=O)O)nc1-c1cccc(Br)c1`, the inhibition (at 20 µM) is 1.1% (inactive).

`Cn1c(=O)n(C)c2cc(/C=N/NC(=O)c3ccncc3)ccc21`: the inhibition (at 20 µM) is 1.3% (inactive).

Consider `COCCCn1c(=O)/c(=C\c2ccccc2OC(F)F)s/c1=C(/C#N)C(=O)NC(C)C`, for which the inhibition was 75.2% (inactive) (at 20 µM) and 5.3% under setting [1].

Turning to `COc1ccc(CCNC(=O)C2CCC(=O)N(CC3CCCCC3)C2)cc1` (stereo not given), the inhibition (at 20 µM) is 0.4% (inactive).

In the case of `O=C(O)c1cc(Cl)c(Cl)cc1C(=O)N1CCOCC1`, the inhibition (at 20 µM) is 1.9% (inactive).

For the compound `O=C1NC(=O)/C(=C/c2ccccc2OCc2ccccc2)S1`, the inhibition (at 20 µM) was 31.6% (inactive).

`O=C(O)c1c2c(nc3ccccc13)/C(=C/c1ccc(O)cc1)CCC2`: the inhibition (at 20 µM) is 6.1% (inactive).

Turning to `O=C(Nc1ccc(Cl)cc1)Nc1ccc2c(c1)OCO2`, the inhibition (at 20 µM) was -0.2% (inactive).

As to `CC1(C)Cc2c(sc(NC(=S)NC(=O)c3ccccc3)c2C(=O)O)CO1`, the inhibition (at 20 µM) was 2.8% (inactive).

Take `COc1ccc(Cc2nc3ccccc3[nH]c2=O)cc1`: the inhibition (at 20 µM) is -2.8% (inactive).

In the case of `CCOC(=O)C1Nc2ccc(C(=O)O)cc2C2C=CCC12` (stereo not given), the inhibition (at 20 µM) is 38% (inactive).

With `CN1CC=C2C(C#N)=C(N)C(C#N)(C#N)C(CCc3ccccc3)C2C1` (stereo not given), the inhibition (at 20 µM) is 64.6% (inactive) and the inhibition under setting [1] was determined as 14.6%.

Regarding `Cc1cccc(C)c1NC(=O)C(Cl)=C(Cl)Cl`, the inhibition (at 20 µM) was 0.7% (inactive).

For the compound `O=C(Nc1cccc(Cl)c1)c1cc(N=Nc2ccc([N+](=O)[O-])cc2Cl)ccc1O`, for the setting “at 20 µM”, the inhibition is 52.8% (active).

In the case of `O=C(O)c1c2c(nc3ccccc13)/C(=C/c1ccc(O)cc1)CC2`, the inhibition (at 20 µM) is 77.1% (active).

For the compound `CCN1CC=C2C(C#N)=C(N)C(C#N)(C#N)C(c3cc(Cl)ccc3Cl)C2C1` (stereo not given), the inhibition (at 20 µM) is 2.6% (inactive).

In the case of `COc1ccc(NC(=O)/C(C#N)=C/C=C/c2ccco2)cc1`, the inhibition (at 20 µM) is 80.7% (active).

Take `CC(=O)c1ccc2c(c1)C1C=CCC1C(C(=O)O)N2` (stereo not given): the inhibition (at 20 µM) was 58.7% (inactive) and the inhibition under setting [1] was 17.4%.

Regarding `O=C(NN=C1CCCC1)c1ccc(Cl)cc1`, the inhibition (at 20 µM) was -0.5% (inactive).

For the compound `O=C(Cc1cccs1)N/N=C/c1ccco1`, the inhibition (at 20 µM) is 5% (inactive).

For `Cc1ccc(C)c(C(=O)CSc2nc3ccccc3c(=O)[nH]2)c1`, the inhibition (at 20 µM) was 1.9% (inactive).
